In the library only some 2.3% were active in any assay of this set; here they are far more common.
Abeta yeast res – restores growth of yeast expressing A-beta42 peptide | yeast expressing A-beta42, growth rescue, OD600, 48 h; response scale: 0% DMSO, 100% iron-clioquinol control | Potency, µM (series often up to 46.1 µM), most hits filed as activators | 410,000 compounds, 0.063% hits; note: nearly all actives have a fitted effect of over 55% in size
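Yeast growth medium received pinned compounds, then yeast cells expressing toxic A-beta were added; plates incubated at 30 C for 48 hr. Growth read as absorbance at 600 nm, normalized to DMSO and equimolar FeCl3 plus clioquinol controls.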
pAkt inh – blocks phosphorylation of Akt; Neuro2A IGF-stimulated pAkt S473 HTRF, 20 min; active compounds read low; 360,000 compounds, 0.32% hits; activity change, % for hits at 50 µM; in the data active = activity change below about -80%; inconclusive = mostly about -51% to -80%
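Single-point screen (50 µM final compound) in Neuro2A cells stimulated 20 min with 6 nM IGF at 37 deg C. After lysis, Ser473-phosphorylated Akt read by HTRF (ex 330 nm, em 615/665 nm) as the 665/615 ratio.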
TDP-43 yeast inh – inhibitors of TDP-43 toxicity in yeast. TDP-43 expressing yeast growth rescue, BacTiter-Glo, 24 h. 410,000 compounds, 1.8% hits. AID 652104. Potency, µM (titrated, usually from 46.1 µM), hits mostly activators; note: nearly all actives have a fitted effect of over 50% in size
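Galactose-induced TDP-43 yeast, OD600=0.02, compound pinned; 24 hr, 30 deg C; BacTiter-Glo luminescence for growth. Inhibitors of TDP-43 toxicity read as activators.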
aSyn yeast inh – inhibitors of alpha-synuclein toxicity in yeast; Yeast expressing alpha-synuclein, growth rescue, BacTiter-Glo, 24 h; Potency, µM (doses to about 46.1 µM), most hits filed as activators; 370,000 compounds, 0.14% hits; AID 652106; note: nearly all actives have a fitted effect of over 65% in size
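Screening used galactose-induced yeast with toxic alpha-synuclein levels, exposed to compound for 24 hr at 30 deg C. Cell growth, read with BacTiter-Glo luminescence, gave the measured signal.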
FUS suppressor – rescues growth of FUS-expressing yeast | 390,000 compounds, 0.24% hits | S. cerevisiae FUS-expressing, growth rescue, OD600, 24 h | Potency, µM (doses to about 76.6 µM), hits mostly activators | AID 1347120; note: nearly all actives have a fitted effect of over 55% in size
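Cultures pregrown in 2.5% raffinose medium are shifted to minimal medium containing 2% galactose to express toxic FUS. Compounds are tested at several concentrations. After 24hr at 30C, growth is quantified at 600 nm absorbance.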
Hits are given with their value; n = inactive; u = inconclusive; x = no result given; [ ] = remark or other dose. Unless noted, calls come from the whole dose curve; as a rule, active = well fitted curve in the direction sought with a large enough effect; inconclusive = small, poorly fitted or top-dose-only effect, or another doubt; inactive = no such curve, though single readings can be large; an effect the other way counts as inactive or inconclusive.

SMILES	Abeta yeast res	pAkt inh	TDP-43 yeast inh	aSyn yeast inh	FUS suppressor
CC(C)Cc1ccc(C(C)C(=O)Nc2cccnc2)cc1 (configuration not stated)	n	n	n	u	n
O=C(Cn1nc(-c2ccco2)ccc1=O)Nc1cc(Cl)ccc1Cl	n	n	13µM	n	n
S=C1NC2(CCCCCC2)N=C1c1ccccc1	5µM	n	u	n	n
CCc1c(C)c2c(C)nn(-c3ccccc3)c2[nH]c1=O	n	n	u	n	n
COc1ccc(N2CC(NC(=O)C3CCCC3)CC2=O)cc1 (configuration not stated)	n	x	n	x	n
CCCSc1nc(N)c(C#N)c(-c2ccc(C)cc2)c1C#N	n	-90.5%	n	n	n
Cc1ccc(CNC(=O)Nc2cn(CC(C)C)c(=O)c3ccccc23)cc1	n	x	u	n	n
N#CC1=C(N)N(c2ccccc2Sc2ccccc2)C(=O)C1	n	n	n	n	28.2µM
CCOC(=O)c1cc(CC)sc1NC(=O)c1cc(OCC)c(OCC)c(OCC)c1	n	n	n	n	n
O=C(CSc1ccc(-c2ccc(F)cc2)nn1)N1CCN(c2ccccc2)CC1	n	n	n	n	n
CC(=O)NC(Cc1ccccc1)Cc1ccccc1	n	n	n	n	n
CCOc1ccccc1OCCC(=O)Nc1ccc(F)c(Cl)c1	n	n	n	n	n
COc1ccc(NC(=O)c2nnn(CC(=O)Nc3cc(C)cc(C)c3)c2N)c(OC)c1	n	x	n	x	n
Cc1ccnc(NC(=O)C2CCCN(c3ncnc4c3nc3n4CCCCC3)C2)c1 (configuration not stated)	n	n	n	n	n
Cc1ccc(-c2nc(SCC(=O)NCC3CCCO3)c3c(=O)n(C)c(=O)n(C)c3n2)cc1 (configuration not stated)	n	x	n[9.22 µM]	x	n
CC1CC(C)CN(C(=O)c2cc3ccccc3o2)C1 (configuration not stated)	n	n	u	n	n
COc1ccccc1-c1c(C)nn2c(C(F)(F)F)cc(-c3ccccc3)nc12	n	x	n	x	n
CC1CC1c1ccc(/C=C(\C#N)C(=O)Nc2ccccc2Cl)o1 (configuration not stated)	n	n	11.2µM	n	x
Cc1ccccc1CSCCNC(=O)COc1ccc(Cl)cc1	n	n	11µM	n	n
O=C1CSC(=S)N1c1ccccc1	n	n	n	n	x
CCN(Cc1ccccc1)C(=O)c1cc(-c2ccccc2)n[nH]1	n	x	17.8µM	x	n
OCc1cccc(-c2cnc3c(Nc4cccc(OC(F)(F)C(F)F)c4)nccn23)c1	n	n	20µM	n	u
O=C(N/N=C/c1ccccn1)c1[nH]c2ccc([N+](=O)[O-])cc2c1-c1ccccc1	n	n	n	u	32µM
Cc1ccc(C(C)C)c(OCC(=O)Nc2cccc(NC(=O)c3ccco3)c2)c1	n	x	20µM	x	n
COC(=O)Nc1cccn(Cc2c(Cl)cccc2Cl)c1=O	u	n	n	n	n
SMILES	Abeta yeast res	pAkt inh	TDP-43 yeast inh	aSyn yeast inh	FUS suppressor
CN1C(=O)/C(=C2\SC(N3CCCCCC3)=NC2=O)c2ccccc21	n	n	16µM	n	n
CCOc1ccc(CCNC(=O)Cn2ccc3cc(S(=O)(=O)N4CCCCC4)ccc32)cc1	n	x	n	x	17.8µM
CCOC(=O)c1cc(-c2ccccc2)n(CC(=O)Nc2ccccc2OCC)c1C	n	x	n	x	n
Cc1ccc(C(=O)NCC(c2ccc3c(c2)OCO3)N2CCN(c3ccc(F)cc3)CC2)cc1 (configuration not stated)	n	x	n	x	n
Cc1ccc(CS(=O)(=O)c2ncc(Cl)c(C(=O)Nc3nc4ccc(C)cc4s3)n2)cc1	n	x	u	x	n
Cc1c(CC(=O)O)c(=O)oc2cc(OCc3nn[nH]n3)ccc12	n	-98.0%	n	n	n
CCOC(=O)CCSc1nc2c(c(C(F)(F)F)c1C#N)CCC2	n	x	13µM	n	n
CC(C)(C)OC(=O)N1CCC(c2c(C(=O)N3CCCCC3)cnn2-c2ccc(F)cc2)CC1	n	x	n	x	n
Cc1cccc(N2C(=O)C(O)=C(C(=O)c3cccs3)C2c2ccc(F)cc2)n1 (configuration not stated)	n	n	n	n	n
CC(C)(C)NC(=O)NC(=O)COc1ccc(Br)cc1Br	n	n	28µM	n	n
O=C(Nc1cccc(NC(=O)c2ccccc2Cl)c1)c1ccco1	n	n	18µM	n	n
Cc1nc2c(OCc3ccc(C(F)(F)F)cc3)cccn2c1N(C)C(=O)CCC1CCCC1	n	n	n	n	22µM
Cc1ccc(-c2ccc(CN3C(C)C(=O)N(Cc4cn(Cc5ccco5)nn4)CCS3(=O)=O)cc2)c(C)c1 (configuration not stated)	n	n	35µM	u	u
Cn1nc(C(=O)N2CCN(c3cccc(Cl)c3)CC2)c2c1-c1ccccc1S(=O)(=O)C2	n	n	22µM	n	u
COc1ccc(NC(=O)c2ccco2)cc1NC(=O)c1ccc(OC(C)C)cc1	n	x	14µM	x	u
CCN(c1ccccc1)c1cc(C)nc2ncnn12	n	n	n	n	n
CN(C)c1nc(Nc2ccc(Cl)cc2)nc(OCC#N)n1	n	n	11.2µM	n	n
Cc1ccc(CNC(=O)c2c3c(nc4ccccc24)C(=O)N(C2CCCCC2)C3)cc1	n	x	n	x	n
Cc1ccc(/C(N)=N/OC(=O)Cc2cccc3ccccc23)cc1	n	n	14.1µM	n	n
Nc1cc2c(cc1C(=O)c1cccc(Br)c1)OCCO2	n	n	14µM	n	n
CC1=C(C(=O)OC2CCCC2)C(c2ccc(Cl)cc2)CC(=O)N1 (configuration not stated)	n	x	n	x	n
CC(C)(C)c1ccc2c(c1)OC(C(=O)N/N=C\c1ccc(-c3cccc(C(=O)O)c3)o1)CO2 (configuration not stated)	n	n	n	n	u
CN(C)C1(CNC(=O)COc2ccc(C(C)(C)C)cc2)CCCCC1	n	x	n	x	n
O=C(CCCc1ccccc1)Nc1nccs1	n	n	11µM	n	n
COc1ccc(-n2c(=O)c3c4c(sc3n(Cc3ccccc3)c2=O)CCC4)c(OC)c1	n	x	n	x	n
SMILES	Abeta yeast res	pAkt inh	TDP-43 yeast inh	aSyn yeast inh	FUS suppressor
CCCN(C(=O)c1cc2c(=O)n(CC)c3ccccc3c2s1)c1ccccc1F	n	x	n	x	n
COCc1nnc(NC(=O)c2ccc(S(=O)(=O)N(C)Cc3ccccc3)cc2)o1	n	n	n	n	n
COc1ccc(/C=N/NC(=O)c2ccc3c(c2)OCCO3)cc1[N+](=O)[O-]	n	n	n	n	x
C[C@@H]1C(c2ccccc2)=NN(c2ccc(Br)cc2)[C@H]1C(=O)N1CCOC1=O	n	n	u	20µM	n
CCn1nc(C)c2c(-c3ccccc3)cc(=O)n(C(C)C(=O)NCCc3ccc(OC)c(OC)c3)c21 (configuration not stated)	n	x	15.8µM	x	n
COc1ccc(N(CC(=O)Nc2cccc(N(C)S(C)(=O)=O)c2)S(=O)(=O)c2ccc(C)cc2)cc1	n	n	n	n	28µM

Screening results from PubChem.
